This note sets out measurements from PubChem BioAssay (Tox21).

The source made the active and inactive calls. Unless noted, the call rests on the fitted dose curve; in most records, active means well fitted curve in the direction sought with a large enough effect in the repeat runs; inconclusive means weak or mixed curves; inactive means no such curve, though single readings can be large; an effect the other way counts as inactive or inconclusive.

A short description of test [1]: qHTS assay to identify small molecule antagonists of the glucocorticoid receptor (GR) signaling pathway - cell viability counter screen (AID 720693). Further: nearly all actives have a fitted effect of over 55% in size. Further: potency means the concentration at half of the fitted maximal effect.
A short description of test [2]: qHTS assay for identifying genotoxic compounds that show differential cytotoxicity against isogenic chicken DT40 cell lines with known DNA damage response pathways - wild type cell line (AID 743012). Further: nearly all actives have a fitted effect of over 60% in size. Further: potency means the concentration at half of the fitted maximal effect. Summed up:
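Endpoint: CellTiter-Glo luminescence, 30 min RT. Cells: wild type DT40, 300/well. Exposure: compounds in DMSO, 40 h, 37 C/5% CO2, after ~0.5 h pre-incubation.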

The nature of test [3]: qHTS assay for identifying genotoxic compounds that show differential cytotoxicity against isogenic chicken DT40 cell lines with known DNA damage response pathways - Rad54/Ku70 mutant cell line (AID 743015). Further: nearly all actives have a fitted effect of over 60% in size. Further: potency means the concentration at half of the fitted maximal effect.
A short description of test [4]: qHTS assay to identify small molecule antagonists of the androgen receptor (AR) signaling pathway - cell viability counter screen (AID 743033; further: nearly all actives have a fitted effect of over 45% in size; further: potency means the concentration at half of the fitted maximal effect).
Test [5] in a line: qHTS assay to identify small molecule antagonists of the androgen receptor (AR) signaling pathway using the MDA cell line - cell viability counter screen (AID 743041; further: nearly all actives have a fitted effect of over 45% in size). A digest of the protocol:
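qHTS viability read-out; MDA-kb2 AR-luc; R1881-stimulated; 16 h exposure at 37C, 0% CO2; CellTiter-Fluor, 30 min; fluorescence intensity.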

A short description of test [6]: qHTS assay to identify small molecule antagonists of the thyroid receptor (TR) signaling pathway - cell viability counter screen (AID 743064). Further: nearly all actives have a fitted effect of over 50% in size. Further: potency means the concentration at half of the fitted maximal effect. A digest of the protocol: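 Rat GH3 pituitary tumor cells stably expressing two TR response elements driving luciferase were plated, rested 4 h, then dosed with library compounds and T3 (1 nM final). After 23.5 h at 37 °C, CellTiter-Fluor was added for 30 min and fluorescence recorded.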

A short description of test [7]: qHTS assay to identify small molecule antagonists of the thyroid receptor (TR) signaling pathway (AID 743065). Further: nearly all actives have a fitted effect of over 55% in size. Further: potency means the concentration at half of the fitted maximal effect. A digest of the protocol: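 GH3.TRE-Luc rat pituitary cells carrying two TR response elements driving luciferase were plated for 4 h, given compound plus 1 nM T3 (final), and incubated 23.5 h at 37 C. ONE-Glo luminescence measured reporter inhibition; CellTiter-Fluor fluorescence tracked cytotoxicity.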

Test [8] relates to thyroid hormone receptor (rat, GH3 cells). As to the kind of experiment: qHTS assay to identify small molecule agonists of the thyroid receptor (TR) signaling pathway (AID 743066; calls by dose curve).
The target of test [9] is Estrogen receptor (Homo sapiens) (UniProt P03372). As to the kind of experiment: qHTS assay to identify small molecule antagonists of the estrogen receptor alpha (ER-alpha) signaling pathway (AID 743069; active means well fitted curve in the direction sought with a large enough effect in the signal ratio in the repeat runs, not every such curve was filed as active; inconclusive means weak or mixed curves, or effect the other way; inactive means no such curve, though single readings can be large or run the other way; the % refers to the signal ratio; further: potency means the concentration at half of the fitted maximal effect). A digest of the protocol:
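Screening used a UAS-driven beta-lactamase reporter integrated into HEK293 cells expressing ER-alpha, stimulated with 17beta-estradiol alongside test compounds over 18 hr at 37C; signal came from LiveBLAzer B/G FRET fluorescence.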

Test [10] is described as follows: qHTS assay to identify small molecule antagonists of the estrogen receptor alpha (ER-alpha) signaling pathway - cell viability counter screen (AID 743074; calls by dose curve; further: nearly all actives have a fitted effect of over 45% in size).
Test [11] has as its target Estrogen receptor (Homo sapiens) (UniProt P03372). As to the kind of experiment: qHTS assay to identify small molecule agonists of the estrogen receptor alpha (ER-alpha) signaling pathway (AID 743075; calls by dose curve; further: potency means the concentration at half of the fitted maximal effect).
Test [12] shares this target. As to the kind of experiment: qHTS assay to identify small molecule agonists of the estrogen receptor alpha (ER-alpha) signaling pathway using the BG1 cell line (AID 743079). Further: nearly all actives have a fitted effect of over 20% in size. Further: potency means the concentration at half of the fitted maximal effect.
The nature of test [13]: qHTS assay to identify small molecule antagonists of the estrogen receptor alpha (ER-alpha) signaling pathway using the BG1 cell line (AID 743080; calls by dose curve;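 further: BG1 cells stimulated with 17beta-estradiol alongside compound; series mostly up to about 70 µM; nearly all actives have a fitted effect of over 25% in size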). A digest of the protocol: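 Endogenous full-length ER-alpha in BG1-Luc-4E2 cells drives a stably integrated 4×ERE luciferase gene; compounds were tested against 17beta-estradiol over 21.5 h, with luminescence and multiplexed viability fluorescence recorded.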

Test [14] is described as follows: qHTS assay to identify small molecule antagonists of the estrogen receptor alpha (ER-alpha) signaling pathway using the BG1 cell line - cell viability counter screen (AID 743081).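 Further: compound given together with 17beta-estradiol as the ER stimulus; series mostly up to about 70 µM; nearly all actives have a fitted effect of over 45% in size.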
A further test deals with Aromatase (Homo sapiens) (UniProt P11511). As to the kind of experiment: qHTS assay to identify aromatase inhibitors (AID 743083). Further: nearly all actives have a fitted effect of over 55% in size. Further: potency means the concentration at half of the fitted maximal effect.
Test [15] is described as follows: qHTS assay for identifying genotoxic compounds that show differential cytotoxicity against isogenic chicken DT40 cell lines with known DNA damage response pathways - Rev3 mutant cell line (AID 743014). Further: nearly all actives have a fitted effect of over 55% in size. Further: potency means the concentration at half of the fitted maximal effect.
Test [16] has as its target Androgen receptor (Homo sapiens) (UniProt P10275). As to the kind of experiment: qHTS assay to identify small molecule antagonists of the androgen receptor (AR) signaling pathway (AID 743035; active means well fitted inhibition curve with a large enough effect in the signal ratio in the repeat runs, not every such curve was filed as active; inconclusive means weak or mixed curves, or effect the other way; inactive means no such curve, though single readings can be large or run the other way; the % refers to the signal ratio; further: potency means the concentration at half of the fitted maximal effect). A digest of the protocol:
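R1881 agonist challenge of a HEK293 UAS-beta-lactamase AR reporter line in the presence of compound (16 h, 37C); signal taken as FRET fluorescence after 2 h with LiveBLAzer B/G substrate at room temperature.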

Test [17] shares this target. As to the kind of experiment: qHTS assay to identify small molecule agonists of the androgen receptor (AR) signaling pathway (AID 743036; active means well fitted activation curve with a large enough effect in the signal ratio in the repeat runs, with a control signal flat, not every such curve was filed as active; inconclusive means weak or mixed curves, or effect the other way; inactive means no such curve, though single readings can be large or run the other way; the % refers to the signal ratio). A digest of the protocol: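 Quantitative HTS of the Tox21 10K library in HEK293 cells bearing a stably integrated UAS-controlled beta-lactamase reporter. Compound exposure lasted 16 h at 37C. Reporter activity was detected by FRET substrate fluorescence after 2 h at room temperature.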

Test [18] shares this target. As to the kind of experiment: qHTS assay to identify small molecule agonists of the androgen receptor (AR) signaling pathway using the MDA cell line (AID 743040; further: nearly all actives have a fitted effect of over 20% in size). Summed up:
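Agonist activity is measured as luciferase luminescence in human MDA-kb2 cells whose MMTV reporter responds to both AR and GR. Compounds in DMSO incubate 16 h at 37C, 0% CO2, and ONE-Glo is read after 30 min.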

Test [19] shares this target. The test is described as follows: qHTS assay to identify small molecule antagonists of the androgen receptor (AR) signaling pathway using the MDA cell line (AID 743042; further: nearly all actives have a fitted effect of over 55% in size; further: potency means the concentration at half of the fitted maximal effect). Summed up:
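MDA-kb2 cells (human breast carcinoma, stably carrying an MMTV-luciferase reporter responsive to AR and GR) were plated at 3,000 cells/well and preincubated 5 hr at 37C, then given compound plus R1881 agonist for 16 h. ONE-Glo luminescence was read.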

Aromatase (Homo sapiens), sequence (P11511 whole entry, looked up): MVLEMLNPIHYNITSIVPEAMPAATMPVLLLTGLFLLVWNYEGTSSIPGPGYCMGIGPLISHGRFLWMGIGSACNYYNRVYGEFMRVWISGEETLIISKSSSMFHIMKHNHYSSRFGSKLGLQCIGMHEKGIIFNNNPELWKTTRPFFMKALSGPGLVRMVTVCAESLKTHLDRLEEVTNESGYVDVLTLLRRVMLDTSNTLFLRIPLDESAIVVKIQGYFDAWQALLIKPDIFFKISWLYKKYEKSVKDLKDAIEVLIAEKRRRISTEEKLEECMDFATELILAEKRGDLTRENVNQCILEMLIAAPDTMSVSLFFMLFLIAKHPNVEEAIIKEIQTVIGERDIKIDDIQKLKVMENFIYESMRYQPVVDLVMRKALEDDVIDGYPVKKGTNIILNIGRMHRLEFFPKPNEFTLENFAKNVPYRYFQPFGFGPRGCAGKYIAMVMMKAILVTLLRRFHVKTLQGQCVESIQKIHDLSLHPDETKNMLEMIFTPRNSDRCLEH
Estrogen receptor (Homo sapiens), sequence (P03372 whole entry, looked up): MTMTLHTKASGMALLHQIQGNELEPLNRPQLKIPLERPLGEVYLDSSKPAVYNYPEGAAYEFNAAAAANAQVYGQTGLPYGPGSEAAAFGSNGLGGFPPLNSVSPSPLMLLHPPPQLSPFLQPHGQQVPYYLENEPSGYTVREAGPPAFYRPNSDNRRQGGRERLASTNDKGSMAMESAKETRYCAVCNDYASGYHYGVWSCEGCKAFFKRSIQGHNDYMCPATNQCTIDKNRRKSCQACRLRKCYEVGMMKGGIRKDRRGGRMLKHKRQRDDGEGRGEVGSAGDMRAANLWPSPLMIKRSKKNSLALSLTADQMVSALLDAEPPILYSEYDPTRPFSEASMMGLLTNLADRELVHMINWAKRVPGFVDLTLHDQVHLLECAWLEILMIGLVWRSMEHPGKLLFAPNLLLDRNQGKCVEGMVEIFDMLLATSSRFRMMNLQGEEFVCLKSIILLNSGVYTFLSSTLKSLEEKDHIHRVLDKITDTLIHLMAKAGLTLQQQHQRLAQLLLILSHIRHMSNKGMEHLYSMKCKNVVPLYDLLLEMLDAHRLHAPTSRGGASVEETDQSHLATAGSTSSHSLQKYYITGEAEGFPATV
Androgen receptor (Homo sapiens), sequence (P10275 whole entry, looked up): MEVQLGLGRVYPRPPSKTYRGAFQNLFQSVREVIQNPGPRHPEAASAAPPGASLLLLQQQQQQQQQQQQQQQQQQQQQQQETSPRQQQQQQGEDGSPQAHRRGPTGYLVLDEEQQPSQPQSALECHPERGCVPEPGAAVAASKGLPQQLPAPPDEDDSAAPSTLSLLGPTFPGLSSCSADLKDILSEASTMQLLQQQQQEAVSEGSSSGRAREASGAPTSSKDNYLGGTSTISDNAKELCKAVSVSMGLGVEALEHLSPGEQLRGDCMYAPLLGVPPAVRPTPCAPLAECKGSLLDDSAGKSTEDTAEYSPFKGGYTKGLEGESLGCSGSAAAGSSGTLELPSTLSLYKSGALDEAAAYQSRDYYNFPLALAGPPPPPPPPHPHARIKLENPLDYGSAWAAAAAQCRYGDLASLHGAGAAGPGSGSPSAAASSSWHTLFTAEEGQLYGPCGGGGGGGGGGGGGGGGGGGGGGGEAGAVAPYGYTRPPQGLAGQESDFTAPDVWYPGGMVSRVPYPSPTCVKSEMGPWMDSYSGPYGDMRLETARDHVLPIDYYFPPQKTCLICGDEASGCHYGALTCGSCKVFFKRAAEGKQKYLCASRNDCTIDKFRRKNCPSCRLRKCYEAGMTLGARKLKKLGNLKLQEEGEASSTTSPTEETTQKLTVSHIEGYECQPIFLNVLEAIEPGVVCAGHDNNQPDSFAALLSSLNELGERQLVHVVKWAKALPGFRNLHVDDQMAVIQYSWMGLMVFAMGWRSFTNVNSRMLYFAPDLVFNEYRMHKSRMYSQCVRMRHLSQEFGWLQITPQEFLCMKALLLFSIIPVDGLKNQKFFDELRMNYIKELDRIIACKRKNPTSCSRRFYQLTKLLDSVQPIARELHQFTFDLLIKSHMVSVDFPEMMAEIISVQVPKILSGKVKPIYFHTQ

Regarding `C=CCCl`, the Potency result in [1], in test [2], in [3], in [4], in test [5] and in [6] was “inactive” throughout. For the same molecule, the Potency result in test [7], in test [8], in [9], in test [10], in [13] and in test [14] was “inactive” in each case. For the same molecule, the Potency result with Aromatase (Homo sapiens) is “inactive”. Further, the Potency was 57.6 µM [activator] (active) in test [11] and 32.1 µM (active) in test [12].

With `CCC(C)(NC(=O)c1cc(Cl)c(C)c(Cl)c1)C(=O)CCl` (stereo not given), the Potency was 43.9 µM (active) in test [1]; 6.9 µM (active) in test [2]; 12.3 µM (active) in [15]; 9.75 µM (active) in test [3]; 24.7 µM (active) in test [4]; 15.4 µM (active) in test [6]. The values for the Potency (in [7]; in test [9]; with Aromatase (Homo sapiens)) were 8.69 µM (active), 62 µM [inconclusive] (active) and 61.5 µM (active), respectively. Moreover, the Potency result in test [14] was “inactive”.

In the case of `O=C(NCc1cccnc1)Nc1ccc([N+](=O)[O-])cc1`, the Potency result in test [1], in test [2], in test [15], in test [4], in [5] and in test [8] was “inactive” throughout. For the same molecule, the Potency entry in test [9], in test [10], in test [11], in test [12], in [13] and in test [14] was “inactive” in each case. The Potency result with Aromatase (Homo sapiens) is “inactive”. In addition, in test [7], the Potency was 68.6 µM (active).

For `CCCCC(CC)COP(=O)(Oc1ccccc1)Oc1ccccc1` (stereo not given), the Potency result in [1], in [2], in test [4], in test [16], in test [18] and in test [5] was “inactive” each time. For the same molecule, the Potency entry in test [19], in [8], in [9], in test [10], in test [11] and in test [12] was “inactive” throughout. Also, the Potency result (in [13]; in [14]; with Aromatase (Homo sapiens)) was “inactive” in each case. The Potency in [15] is 48.6 µM (active). In addition, the result in test [17] was inactive.

For `COC1=CC(=O)O[C@@H](CCc2ccccc2)C1`, the Potency entry in test [1], in test [2], in test [15], in [4], in [18] and in [5] was “inactive” in each case. Moreover, the Potency result in test [19], in [6], in [7], in [8], in [10] and in test [14] was “inactive” in each case. The Potency result with Aromatase (Homo sapiens) is “inactive”.

On to `Clc1cccc(SC2CCNCC2)n1`, for which the Potency result in test [1], in test [2], in test [15], in test [4], in test [6] and in test [7] was “inactive” each time. Besides, the Potency entry in test [8], in test [10], in test [11], in [12], in test [13] and in test [14] was “inactive” each time. Further, the Potency entry with Aromatase (Homo sapiens) was “inactive”.

For the molecule `COC(C)(C)CCC[C@H](C)C/C=C/C(C)=C/C(=O)OC(C)C`, the Potency entry (in test [1]; in test [18]; in test [8]; in [10]; in test [14]; with Aromatase (Homo sapiens)) was “inactive” in each case. Further, the Potency in test [2] is 21.7 µM (active); in test [15], 24.3 µM (active); in test [3], 19.3 µM (active); in [7], 61.1 µM (active). Also, the outcome in test [17] was inactive.

For the molecule `CCOC(=O)[C@]1(c2ccccc2)Oc2ccccc2[C@@H]1N`, the Potency entry in test [1] is “inactive”. The Potency is 48.6 µM (active) in test [2]; 4.86 µM (active) in test [15]; 24.3 µM (active) in [3]; 68.6 µM (active) in test [6]; 68.6 µM (active) in test [7]; 27.3 µM (active) with Aromatase (Homo sapiens).

For `NS(=O)(=O)C(F)(F)C(F)(F)C(F)(F)C(F)(F)C(F)(F)C(F)(F)C(F)(F)C(F)(F)F`, the Potency is 54.9 µM (active) in [1]; 54.5 µM (active) in test [2]; 34.4 µM (active) in [15]; 68.6 µM (active) in test [19]; 61.1 µM (active) in [6]; 61.1 µM (active) in test [7]. Also, in [11], the Potency is 43.6 µM [inconclusive] (active). Also, the Potency result (in test [4]; in [18]; in test [8]; in test [12]; with Aromatase (Homo sapiens)) was “inactive” in each case.

On to `c1ccc(C2CC2)c(OCC2=NCCN2)c1`, for which the Potency entry in test [1], in test [2], in test [3], in test [4], in test [16] and in test [18] was “inactive” throughout. Moreover, the Potency entry in [19], in test [6], in [7], in [8], in test [9] and in test [10] was “inactive” each time. For the same molecule, the Potency result (in test [11]; in test [12]; in test [13]; with Aromatase (Homo sapiens)) was “inactive” throughout. Besides, the molecule was called inactive in test [17].

Regarding `CS/C(C)=N/OC(=O)N(C)SN(C)C(=O)O/N=C(\C)SC`, the Potency result in [1], in test [16], in [18], in [19], in [8] and in test [9] was “inactive” in each case. Besides, the Potency result (in test [10]; in test [11]; in test [12]; in test [13]; in [14]; with Aromatase (Homo sapiens)) was “inactive” throughout. The Potency in test [2] was 6.86 µM (active); in test [15], 17.2 µM (active); in test [3], 15.4 µM (active); in test [6], 27.3 µM (active); in test [7], 27.3 µM (active). Besides, the outcome in test [17] was inactive.

Turning to `C[C@@H]1CC[C@H]2[C@@H](C)C(=O)O[C@@H]3O[C@@]4(C)CC[C@@H]1[C@]32OO4`, the Potency result in [1], in [18], in test [8], in test [10] and in [14] was “inactive” in each case. Further, the Potency is 0.422 µM (active) in [2]; 0.473 µM (active) in [15]; 0.237 µM (active) in [3]; 1.69 µM (active) in [16]; 1.33 µM (active) in test [19]; 5.96 µM (active) in test [6]. In test [7], the Potency is 2.37 µM (active). The result in test [17] was inactive.
